Screening data deposited in PubChem BioAssay by several laboratories.
esBAF inh: Bmi1 luciferase reporter increase in mESCs, primary screen, esBAF inhibitor project, mouse ES cells, Bmi1 luciferase knock-in, single point; 2% of 350,000 active; reporter increase, % at 12.5 µM; 24 h; 100% = twice the neutral-well signal; in the data active means activation above about 40%;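 further: 0% = median of the plate's neutral control wells and 100% = double that signal; a rise in the Bmi1 reporter signal indicates esBAF inhibition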
ssDAF-12 act: S. stercoralis DAF-12 nuclear receptor activators, primary screen, cell-based, luminescence, HEK293, GRIP1 co-expression, lit1-tk-luc. Nuclear hormone receptor DAF-12 (Strongyloides stercoralis). HEK293 ssDAF-12/GRIP1 lit1-tk-luc reporter; % of 3 µM dafachronic acid response. activation, % at 6.8 µM. 1% of 370,000 active;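 active means activation above the mean over all tested compounds plus 3 SD, cut at about 0.9% in these data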;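 further: 0% = DMSO-only wells and 100% = 3 µM delta7-dafachronic acid wells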
Wnt bcat act: Wnt/beta-catenin pathway activators, primary screen, cell-based, plate reader, single point. Wnt/beta-catenin reporter cell assay, activator. activation, % at 9.35 µM. 1.2% of 300,000 active. AID 743398, 2014; in the data active means activation above about 30%, passing the limit was not always enough;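 further: 0% = neutral control wells and 100% = positive control wells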
DAX1 StAR inh: DAX1 (NR0B1) inhibitors on StAR promoter, primary screen, cell-based, luminescence, SF-1 (NR5A1), full-length DAX-1; inhibition, % at 6.8 µM; AID 652010, 2013; 1.1% of 370,000 active; HEK293T StAR-luciferase reporter, SF-1/DAX-1 repression relief;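 active means inhibition above the mean over all tested compounds plus 3 SD, cut at about 3.6% in these data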;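 further: 0% = DAX-1 cells with DMSO and 100% = cells lacking DAX-1 with DMSO; higher inhibition means more luminescence from relief of DAX-1 repression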
hgDAF-12 ag: H. glycines DAF-12 receptor agonists, primary screen, cell-based, luminescence, HEK293, GAL4 fusion, UAS-luciferase; 1.8% of 370,000 active; Nuclear hormone receptor DAF-12 (Heterodera glycines), GAL4 fusion; HEK293 GAL4-hgDAF12 UAS-luciferase reporter, agonist luminescence; normalized to butyrate control; activation, % at 6.8 µM; AID 687014, 2013;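 active means activation above a cutoff set at the mean of all screened compounds plus 3 SD, cut at about 10% in these data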;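 further: 0% = DMSO wells and 100% = sodium butyrate wells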
hcDAF-12 act: H. contortus DAF-12 nuclear receptor activators, primary screen, cell-based, luminescence, HEK293, lit1-tk-luc reporter; HEK293 hcDAF-12 lit1-tk-luc reporter; 0% DMSO, 100% Δ7-dafachronic acid; activation, % at 6.8 µM; 1.4% of 370,000 active; AID 652067, 2013;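 active means activation above the mean of all tested compounds plus 3 SD, cut at about 5.5% in these data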;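 further: 100% = response to 3 µM Δ7-dafachronic acid high control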
LXR ag: LXR agonists, Gal4 luciferase reporter, confirmation, counter-screen for hcDAF-12 agonist project, cell-based, luminescence, HEK293, H. contortus campaign; 3,400 tested, under 10 active; HEK293 Gal4-LXR tk-luc reporter, 24 h; normalized: DMSO 0%, positive control 100%; activation, % at 6.8 µM; shares compounds with hcDAF-12 act;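 active means mean percent activation of the reporter above a cutoff set as the average over tested compounds plus their standard deviation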
Target sequence (P55055 whole entry, looked up, the tested form may be a part): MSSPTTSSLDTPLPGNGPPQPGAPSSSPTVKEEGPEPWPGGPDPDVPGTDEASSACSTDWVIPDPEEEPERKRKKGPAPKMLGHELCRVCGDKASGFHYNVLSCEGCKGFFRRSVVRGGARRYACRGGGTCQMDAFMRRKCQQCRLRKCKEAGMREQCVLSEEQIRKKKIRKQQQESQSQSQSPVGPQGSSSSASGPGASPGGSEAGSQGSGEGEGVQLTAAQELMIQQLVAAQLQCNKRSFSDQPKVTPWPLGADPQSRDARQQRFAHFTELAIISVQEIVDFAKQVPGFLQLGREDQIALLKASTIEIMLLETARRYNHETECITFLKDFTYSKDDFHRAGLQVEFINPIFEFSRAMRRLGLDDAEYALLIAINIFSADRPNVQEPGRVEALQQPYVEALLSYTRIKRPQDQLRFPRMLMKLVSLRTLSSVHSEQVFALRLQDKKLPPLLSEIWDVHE
hcDAF12 ag: H. contortus DAF-12 receptor agonists, confirmation, cell-based, luminescence, HEK293, lit1-tk-luc, triplicate | HEK293 hcDAF-12 lit1-tk-luc reporter; % of Δ7-dafachronic acid response | 61% of 3,400 active | activation, % at 6.8 µM | shares compounds with hcDAF-12 act;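 active means mean activation across triplicate tests above the threshold derived from the earlier primary screen, cut at about 5.5% in these data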;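 further: 0% = DMSO only wells and 100% = 3 µM Δ7-dafachronic acid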
hgDAF12 ag: H. glycines DAF-12 receptor agonists, confirmation, cell-based, luminescence, HEK293, GAL4-LBD fusion; activation, % at 6.8 µM; HEK293 GAL4-hgDAF12 luciferase reporter, agonist mode; percent of butyrate response; 80% of 3,300 active; shares compounds with hgDAF-12 ag;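 active means mean activation over triplicate wells above the hit cutoff derived from the earlier primary screen, cut at about 11% in these data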;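 further: 0% = DMSO low control and 100% = 2 mM sodium butyrate high control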
LXR ag 2: LXR agonists, Gal4 luciferase reporter, confirmation, counter-screen for hgDAF-12 agonist project, cell-based, luminescence, HEK293, H. glycines campaign; shares compounds with hgDAF-12 ag; 24 h; activation, % at 6.8 µM; 3,300 tested, under 10 active;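 active means mean activation of the triplicate above a set limit carried over from the primary screen, none filed active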
* marks the source's active call; other numbers are inactive results; ? = inconclusive; / = no result given. This is a sample that favours compounds with a hit; in the whole collection about 4.2% have one here.

SMILES	esBAF inh	ssDAF-12 act	Wnt bcat act	DAX1 StAR inh	hgDAF-12 ag	hcDAF-12 act	LXR ag	hcDAF12 ag	hgDAF12 ag	LXR ag 2
CCN(CC)c1ccc(C(=O)Nc2cccc(F)c2)cc1	/	0	/	2	15*	7.2*	1	4	19*	1
COc1ccccc1N1CCN(c2ccc(-c3ccccc3)nn2)CC1	-44	1.3*	8	3	18*	7.1*	1	4	8	1
O=C(Nc1ccccn1)c1cccc(S(=O)(=O)N2CCOCC2)c1	-7	-1	/	1	-1	-1	/	/	/	/
COc1cc(OC)cc(-c2nc3ccccc3s2)c1	40	1	/	1	17*	8.6*	1	13*	15*	1
Nc1ccc2nn(-c3ccc(F)cc3)nc2c1	16	2.3*	17	2	16*	14*	1	2	16*	1
CNC(=O)C[C@@H]1CC[C@@H]2[C@H](COc3ccc(NC(=O)NCc4ccccc4)cc3C(=O)N2C)O1	-5	/	/	/	/	/	/	/	/	/
C[C@H](CO)N1C[C@H](C)[C@@H](CN(C)C(=O)c2ccccn2)Oc2cc(C#Cc3ccc(F)cc3)ccc2S1(=O)=O	2	/	/	/	/	/	/	/	/	/
Cc1[nH]c2ccccc2c1/C=C/c1nc2ccccc2c(=O)[nH]1	46*	0	-1	4.4*	14*	6.9*	1	5.8*	18*	1
O=C(N/N=C/c1cccnc1)c1cccc(Cl)c1	22	-1	3	0	7	1	/	/	/	/
C[C@@H]1CN([C@@H](C)CO)C(=O)c2cc(NS(=O)(=O)c3ccc(F)cc3)ccc2O[C@@H](C)CCCCO[C@H]1CN(C)C(=O)C1CCCCC1	11	/	/	/	/	/	/	/	/	/
O=C(Nc1ccncc1)C1COc2ccccc2O1 (stereo unspecified)	-3	-1	/	0	-3	-1	/	/	/	/
Cc1noc(C)c1NC(=O)N[C@H]1CC[C@H](CCNC(=O)C2CCCC2)O[C@H]1CO	-1	/	/	/	/	/	/	/	/	/
CC(C)C#Cc1cnc2c(c1)C(=O)N([C@H](C)CO)C[C@H](C)[C@H](CN(C)C(=O)c1cnccn1)O2	0	/	/	/	/	/	/	/	/	/
Cc1noc(C)c1NC(=O)Nc1ccc2c(c1)C(=O)N([C@@H](C)CO)C[C@H](C)[C@@H](CN(C)S(=O)(=O)c1ccccc1)OCCCC[C@@H](C)O2	0	/	/	/	/	/	/	/	/	/
COc1ccc(CNC(=O)C[C@H]2CC[C@@H](NC(=O)Nc3ccc4c(c3)OCO4)[C@H](CO)O2)cc1	5	/	/	/	/	/	/	/	/	/
Cc1cc(N2CCC(C)CC2)n2ncc(-c3ccccc3)c2n1	-28	-2	0	0	-4	0	/	/	/	/
CC(C)(C)c1ccc2c(c1)C(=O)c1ccccc1C2=O	-6	0	?	4.4*	20*	11*	1	4	13*	1
Cc1noc(C)c1NC(=O)Nc1ccc2c(c1)C(=O)N([C@H](C)CO)C[C@H](C)[C@H](CN(C)C(=O)Nc1ccccc1)OCCCC[C@H](C)O2	-4	/	/	/	/	/	/	/	/	/
CCn1cnc2scc(-c3ccc(OC)cc3)c2c1=O	-4	-1	-1	-1	1	-2	/	/	/	/
CN1N=C(C(=O)N2CCc3c([nH]c4ccccc34)C2c2c(F)cccc2Cl)CCC1=O (stereo unspecified)	/	1	4	2	15*	6.7*	0	6.7*	7	0
Cc1cc(O)ccc1N/C=C/c1onc(C)c1[N+](=O)[O-]	/	0.9*	60*	2	17*	7.9*	1	6.2*	15*	1
CN1c2ccc(-c3cccc(C#N)c3)cc2[C@H]2[C@H](CCN2S(=O)(=O)c2ccccc2)[C@H]1CO	-3	/	/	/	/	/	/	/	/	/
CCOC(=O)CSc1nc2cccnc2n1C	-2	-1	-1	0	-1	-1	/	/	/	/
COc1ccc(S(=O)(=O)Nc2ccccc2OC)cc1NC(=O)c1cc2ccccc2oc1=O	/	0.9*	/	3	14*	7.7*	1	4	10	0
CC(=O)N(c1cccc(C)c1)C1SC(=O)N(c2ccccc2)C1=O (stereo unspecified)	-1	-1	-1	0	2	-1	/	/	/	/
SMILES	esBAF inh	ssDAF-12 act	Wnt bcat act	DAX1 StAR inh	hgDAF-12 ag	hcDAF-12 act	LXR ag	hcDAF12 ag	hgDAF12 ag	LXR ag 2
Cn1c(CNc2ccccc2O)nc2ccccc21	48*	3.0*	-9	0	4	8.4*	0	9.0*	/	/
Cc1ccc(NC(=O)c2cc3ccccc3oc2=N)cc1	-81	0.9*	12	3.7*	14*	11*	1	17*	7	1
COc1ccc(Oc2nnnn2-c2ccccc2)cc1	25	-1	3	0	6	0	/	/	/	/
Cc1ccc2nc(-c3ccccc3)c(Cc3cccc(F)c3)n2c1	/	1	20	2	14*	8.7*	0	5	4	0
COc1ccccc1NC(=O)c1cc2ccccc2o1	72*	1.9*	/	2	14*	16*	1	15*	22*	1
COc1ccc(C(=O)Nc2ccc3ccccc3c2)c(OC)c1	-28	3.7*	28	3	15*	16*	2	15*	26*	1
